We go through 17 compounds from PubChem BioAssay (NCI).

Compounds without any hit were thinned out: in the full panel of roughly 83,000, 20% have a hit.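 Step 1: grow cells in 96-well plates. Step 2: add test compound at a single concentration. Step 3: incubate 48 h. Step 4: record percent growth.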 Values without a mark were called inactive. Calls of active or inactive are those of the source. Rule for the calls: active = growth percent below 10; inactive = the rest.

Some test systems named below: NCI-H23 lung; NCI-H226 lung; NCI-H460 lung; HOP-92 NSCLC; NCI-H522 lung; A549/ATCC NSCLC; 786-0 renal; COLO 205 colon; HOP-62 NSCLC.
Common to all, as to test: NCI-60 one-dose screen, 48 h (100 = growth as untreated, 0 = no growth, -100 = all killed)
Conditions in all cases: 10 µM

For `COc1ccc(C(=O)c2ccccc2CN2C(=O)c3ccccc3C2=O)cc1`, the growth is 91.7% in the test on NCI-H23 lung; 102% in the test on NCI-H226 lung; 105% in the test on NCI-H460 lung; 86.7% with HOP-92 NSCLC; 95.3% in the test on NCI-H522 lung; 98.9% in the test on A549/ATCC NSCLC. Besides, the growth in the test with 786-0 renal was 101%; in the test on COLO 205 colon, 118%.

For `COc1ccc(-c2nn(-c3cccc(Cl)c3)cc2-c2cc(-c3ccccc3)[nH]c(=O)c2C#N)cc1`, the growth in the test on NCI-H23 lung was 26.6%; with NCI-H226 lung, 24%; with NCI-H460 lung it was 31.6%; in the test with HOP-92 NSCLC, -28% (active); in the test with NCI-H522 lung, 44%; in the test with A549/ATCC NSCLC it was 39.7%. Besides, the growth is 6.65% (active) with 786-0 renal and 60.7% with COLO 205 colon.

On to `CC(=O)Nc1ccc(CC[C@H]2CCC/C=C/[C@@H]3C[C@H](O)C[C@H]3[C@H](O)/C=C/C(=O)O2)cc1`, for which the growth was -19% (active) with NCI-H23 lung; 10.1% in the test on NCI-H226 lung; 13.3% with NCI-H460 lung; -15% (active) with HOP-92 NSCLC; -39.3% (active) in the test on NCI-H522 lung; 11.9% in the test with A549/ATCC NSCLC.

For the compound `Nc1cc(-c2ccc(Cl)cc2)nn1-c1nc2ccccc2nc1Cc1ccccc1`, the growth is 81.5% with NCI-H23 lung; 84.3% in the test on NCI-H226 lung; 88.8% in the test on HOP-62 NSCLC; 85.7% in the test with NCI-H522 lung; 78% with A549/ATCC NSCLC; 89.5% in the test on 786-0 renal.

Regarding `COc1ccc(-c2nn(-c3cccc(Cl)c3)cc2-c2cc(-c3cccs3)[nH]c(=S)n2)cc1`, the growth with NCI-H23 lung was 15.7%; with NCI-H226 lung, 58.9%; with NCI-H460 lung, 43.8%; with HOP-92 NSCLC, 94%; in the test with NCI-H522 lung, 46.5%; with A549/ATCC NSCLC it was 39.7%. For the same compound, the growth in the test on 786-0 renal is 38.4%; with COLO 205 colon it was 52.4%.

Consider `CN(C)CCCOc1ccc(OCCCN(C)C)c2c1C(=O)c1ccccc1C2=O`, for which the growth with NCI-H23 lung was -19.6% (active); in the test with NCI-H226 lung it was -5.49% (active); with NCI-H460 lung, 0.0676% (active); with HOP-92 NSCLC it was -0.93% (active); in the test with NCI-H522 lung, -48.5% (active); in the test on A549/ATCC NSCLC, 3.96% (active). In addition, the growth with 786-0 renal was 16.6%.

Take `CS(=O)(=O)c1nccc(-c2c(-c3ccc(OCCc4ccccc4)cc3)nc3sccn23)n1`: the growth in the test with NCI-H23 lung is 91.8%; with NCI-H226 lung, 44.8%; with NCI-H460 lung, 101%; with HOP-92 NSCLC, 75.8%; in the test with NCI-H522 lung, 94%; in the test on A549/ATCC NSCLC, 101%. Besides, the growth in the test with 786-0 renal is 99.3%; with COLO 205 colon it was 115%.

In the case of `COc1ccc(/C(=N\N)C(=O)c2ccccc2)cc1` (tested in a mixture with another compound), the growth in the test with NCI-H23 lung is 96.8%; with NCI-H226 lung, 95.6%; in the test with HOP-62 NSCLC, 100%; in the test on HOP-92 NSCLC it was 82.7%; with NCI-H522 lung, 72.7%; in the test on A549/ATCC NSCLC, 90.4%. The growth in the test with 786-0 renal was 105%; in the test on COLO 205 colon, 110%.

Turning to `O=C(CN1CCN(C(=O)c2ccccc2)CC1)Nc1ccccc1SCc1ccccc1`, the growth was 79% in the test on NCI-H23 lung; 81.5% in the test with NCI-H226 lung; 96.8% with NCI-H460 lung; 71.4% in the test on HOP-92 NSCLC; 50.9% with NCI-H522 lung; 83.4% in the test on A549/ATCC NSCLC. Also, the results for the growth with 786-0 renal and with COLO 205 colon were 79.3% and 82.3%, respectively.

For `CCOc1ccccc1/C=N/N1CCCCCC1`, the growth in the test on NCI-H23 lung was 89.3%; in the test on NCI-H226 lung it was 88.2%; with NCI-H460 lung it was 107%; in the test on HOP-92 NSCLC, 86.9%; in the test with NCI-H522 lung, 102%; in the test with A549/ATCC NSCLC it was 117%. The figures for the growth with 786-0 renal and in the test on COLO 205 colon were 119% and 108%, respectively.

As for `CN(C)CCC1(c2ccccc2)CCN(C)C1=O` (stereo not given), the growth is 103% with NCI-H23 lung; 95.7% in the test on NCI-H226 lung; 96.9% in the test with HOP-62 NSCLC; 123% with HOP-92 NSCLC; 86.4% with NCI-H522 lung; 105% with A549/ATCC NSCLC. Moreover, the growth in the test on 786-0 renal was 109%; in the test on COLO 205 colon it was 105%.

Regarding `CN(C)c1ncnc2c1nnn2C1OC(CO)C(O)C1O` (stereo not given), the growth was 4.79% (active) with NCI-H23 lung; 39.9% in the test with NCI-H226 lung; 32.7% in the test with HOP-62 NSCLC; 19.6% in the test with HOP-92 NSCLC; -25.2% (active) in the test on NCI-H522 lung; 36.3% in the test on A549/ATCC NSCLC. Besides, the values for the growth in the test with 786-0 renal and with COLO 205 colon were 17.2% and -80.9% (active), respectively.

For `COc1ccc(-c2nn(-c3cccc(Cl)c3)cc2-c2nc(N)[nH]c(=O)c2C#N)cc1`, the growth in the test with NCI-H23 lung was 42.7%; with NCI-H226 lung, 67.3%; in the test with NCI-H460 lung, 92.2%; in the test with HOP-92 NSCLC, 71.2%; in the test on NCI-H522 lung, 49.6%; in the test on A549/ATCC NSCLC it was 85.1%. For the same compound, the growth with 786-0 renal is 57.2%; in the test on COLO 205 colon, 107%.

As to `Cc1ccc(C(=O)C2C(=O)C3CCC2C3)cc1` (stereo not given), the growth with NCI-H23 lung is 94.4%; in the test with NCI-H226 lung, 99.2%; in the test on HOP-62 NSCLC, 99.6%; with HOP-92 NSCLC, 98%; in the test with NCI-H522 lung, 101%; in the test with A549/ATCC NSCLC, 102%. Also, the growth was 104% in the test on 786-0 renal and 100% with COLO 205 colon.

For the compound `CCOc1ccccc1/C=N\N=C(\N)N/N=C/c1ccccc1OCC`, the growth in the test with NCI-H23 lung was 23.7%; in the test with NCI-H226 lung it was 59.1%; with HOP-62 NSCLC, 43.7%; in the test on HOP-92 NSCLC, 46.5%; in the test with NCI-H522 lung, 7.36% (active); with A549/ATCC NSCLC it was 39.4%. Also, the growth in the test on 786-0 renal is 21.4%; in the test with COLO 205 colon, 28.9%.

With `Fc1ccc(C(c2ccc(F)cc2)C(Cl)Cl)cc1`, the growth in the test with NCI-H23 lung was 100%; with NCI-H226 lung, 105%; in the test with HOP-62 NSCLC it was 115%; in the test with HOP-92 NSCLC, 75.8%; in the test on NCI-H522 lung, 93.8%; in the test on A549/ATCC NSCLC it was 102%. Further, the growth was 95.7% with 786-0 renal and 108% with COLO 205 colon.

Regarding `Nc1nc(-c2ccc(Cl)cc2)cc(-c2cc3ccccc3oc2=O)n1`, the growth was 92.5% in the test on NCI-H23 lung; 88.9% in the test with NCI-H226 lung; 84.7% in the test on HOP-62 NSCLC; 101% in the test on NCI-H460 lung; 103% with A549/ATCC NSCLC; 95.7% in the test with 786-0 renal. The growth with COLO 205 colon was 100%.
